# Measurements reported in PubChem BioAssay (NCI).
# The panel holds about 79,000 compounds, 15% with a hit somewhere; the sample as a whole holds those more often. Unmarked numbers belong to inactive results. The source made the active and inactive calls. Cut-off read from the data, not from the text of the source: active = growth inhibition above about 70%; inactive = the rest.
# Assays:
# [1] = NCI Yeast Anticancer Drug Screen. Data for the sgs1 strain (AID 173);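 note: 0% = growth of vehicle-only control cultures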; conditions: S. cerevisiae sgs1 mutant, stronger effect = higher value
# Summary of the method: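 Inhibition of yeast growth served as the measure. The mutant strain was treated with each compound, and growth was normalised to cultures receiving vehicle alone.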
# [2] = NCI Yeast Anticancer Drug Screen. Data for the mlh1 rad18 strain (AID 175); conditions: S. cerevisiae mlh1 rad18 strain growth inhibition, stronger effect = higher value
# Summary of the method: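 Compound-treated yeast growth, normalised to vehicle controls. Strain bears defined DNA repair mutations.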
# [3] = NCI Yeast Anticancer Drug Screen. Data for the rad18 strain (AID 177); conditions: S. cerevisiae rad18 mutant growth inhibition, stronger effect = higher value
# Summary of the method: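 Inhibition values reflect reduced yeast growth compared with vehicle-treated controls, using a strain engineered with a DNA damage repair defect.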
# [4] = NCI Yeast Anticancer Drug Screen. Data for the wt1 strain (AID 149);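 note: 0% = growth of vehicle-treated wt1 cultures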; conditions: S. cerevisiae wt1 strain (SPY 50644) growth inhibition, stronger effect = higher value
# Summary of the method: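 wt1 strain grown with compound or vehicle; inhibition taken from the growth difference.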
# [5] = NCI Yeast Anticancer Drug Screen. Data for the rad50EPP+ strain (AID 151);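 note: 0% = growth of vehicle-treated control cultures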; conditions: S. cerevisiae rad50 mutant strain, stronger effect = higher value
# Summary of the method: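 Strain rad50EPP+; compound exposure; % growth inhibition vs vehicle.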
# [6] = NCI Yeast Anticancer Drug Screen. Data for the mgt1 strain (AID 153); conditions: S. cerevisiae mgt1 mutant growth inhibition, stronger effect = higher value
# Summary of the method: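 Read-out: yeast growth inhibition vs vehicle control. Strain mgt1, drawn from a panel altered in DNA damage repair or cell cycle control.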
# [7] = NCI Yeast Anticancer Drug Screen. Data for the rad50 strain (AID 155);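 note: 0% = growth of vehicle-only cultures of the same strain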; conditions: S. cerevisiae rad50 strain growth inhibition, stronger effect = higher value
# Summary of the method: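 DNA repair mutant yeast, compound exposure, growth read-out; inhibition is taken relative to vehicle.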
# [8] = NCI Yeast Anticancer Drug Screen. Data for the mec2-1 strain (AID 157); conditions: S. cerevisiae mec2-1 strain, stronger effect = higher value
# Summary of the method: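 Cells of the genetically defined mec2-1 yeast strain are incubated with test compound. Inhibition of growth is calculated against vehicle-treated controls.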
# [9] = NCI Yeast Anticancer Drug Screen. Data for the sgs1 mgt1 strain (AID 161);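 note: 0% = growth of cultures given vehicle only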; conditions: S. cerevisiae sgs1 mgt1 strain, stronger effect = higher value
# Summary of the method: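 Genetically altered yeast, compound exposure, growth inhibition relative to vehicle.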
# [10] = NCI Yeast Anticancer Drug Screen. Data for the CLN2oe strain (AID 163);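 note: 0% = growth of vehicle-only control cultures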; conditions: S. cerevisiae CLN2oe strain, stronger effect = higher value
# Summary of the method: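 Strain altered in cell-cycle control, incubated with compound; growth compared to solvent-treated controls.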
# [11] = NCI Yeast Anticancer Drug Screen. Data for the cln2 rad14 strain (AID 165);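 note: 0% = growth equal to vehicle treated cultures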; conditions: S. cerevisiae cln2 rad14 strain, stronger effect = higher value
# Summary of the method: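 The screen exposed genetically defined yeast (cln2 rad14) to test compounds and scored growth inhibition relative to vehicle-treated controls.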
# [12] = NCI Yeast Anticancer Drug Screen. Data for the bub3 strain (AID 167); conditions: S. cerevisiae bub3 mutant strain, stronger effect = higher value
# Summary of the method: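 In this screen, a yeast mutant lacking normal mitotic checkpoint function is challenged with compound. Relative growth versus vehicle gives the inhibition value.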
# [13] = NCI Yeast Anticancer Drug Screen. Data for the wt2 strain (AID 169);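 note: 0% = growth of vehicle-treated yeast cultures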; conditions: S. cerevisiae wt2 strain growth inhibition, stronger effect = higher value
# Summary of the method: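 Steps: yeast strain treated with compound; growth recorded; inhibition calculated relative to cultures given vehicle alone.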
# [14] = NCI Yeast Anticancer Drug Screen. Data for the mlh1 strain (AID 171);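 note: 0% = growth of vehicle-treated control cultures of the same strain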; conditions: S. cerevisiae mlh1 strain growth inhibition, stronger effect = higher value
# Summary of the method: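 Yeast screen: mutant strain plus compound, growth scored against vehicle control wells.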
# [15] = NCI Yeast Anticancer Drug Screen. Data for the rad14 strain (AID 159);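 note: 0% = growth of vehicle-treated control cultures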; conditions: S. cerevisiae rad14 strain growth inhibition, stronger effect = higher value
# Summary of the method: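 DNA repair-defective yeast, compound-exposed; % growth inhibition derived by comparison with vehicle-treated controls.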
# [16] = at 5.0 µM (retest, dose inferred, filed as 0.5)
# [17] = at 50.0 µM (retest, dose inferred, filed as 5.0)
smiles,measurement,setting,value
CCOC(=O)/C(=C\c1cccc(C)c1)C(C)=O,growth inhibition,[1]; at 1.2 µM,22%
same,growth inhibition,[1]; at 3.7 µM,51%
same,growth inhibition,[1]; at 11.0 µM,84% (active)
same,growth inhibition,[1]; at 33.0 µM,94% (active)
same,growth inhibition,[1]; at 100.0 µM,98% (active)
same,growth inhibition,[2]; [16],15%
same,growth inhibition,[2]; [17],94% (active)
same,growth inhibition,[2]; at 50.0 µM,90.4% (active)
same,growth inhibition,[3]; at 1.2 µM,3%
same,growth inhibition,[3]; at 3.7 µM,12%
same,growth inhibition,[3]; at 11.0 µM,65%
same,growth inhibition,[3]; at 33.0 µM,89% (active)
same,growth inhibition,[3]; at 100.0 µM,98% (active)
Cc1c(Cl)c(C)c(Cl)c(O)c1Cl,growth inhibition,[4]; at 1.2 µM,11%
same,growth inhibition,[4]; at 3.7 µM,9%
same,growth inhibition,[4]; at 11.0 µM,13%
same,growth inhibition,[4]; at 33.0 µM,80% (active)
same,growth inhibition,[4]; at 100.0 µM,98% (active)
same,growth inhibition,[5]; at 1.2 µM,-21%
same,growth inhibition,[5]; at 3.7 µM,-9%
same,growth inhibition,[5]; at 11.0 µM,-6%
same,growth inhibition,[5]; at 33.0 µM,75% (active)
same,growth inhibition,[5]; at 100.0 µM,93% (active)
same,growth inhibition,[6]; at 1.2 µM,18%
same,growth inhibition,[6]; at 3.7 µM,7%
same,growth inhibition,[6]; at 11.0 µM,56%
same,growth inhibition,[6]; at 33.0 µM,98% (active)
same,growth inhibition,[6]; at 100.0 µM,98% (active)
same,growth inhibition,[7]; at 1.2 µM,-14%
same,growth inhibition,[7]; at 3.7 µM,-21%
same,growth inhibition,[7]; [16],45%
same,growth inhibition,[7]; at 11.0 µM,-8%
same,growth inhibition,[7]; at 33.0 µM,92% (active)
same,growth inhibition,[7]; [17],95% (active)
same,growth inhibition,[7]; at 50.0 µM,92.9% (active)
same,growth inhibition,[7]; at 100.0 µM,98% (active)
same,growth inhibition,[8]; at 1.2 µM,-19%
same,growth inhibition,[8]; at 3.7 µM,7%
same,growth inhibition,[8]; [16],51%
same,growth inhibition,[8]; at 11.0 µM,-7%
same,growth inhibition,[8]; at 33.0 µM,79% (active)
same,growth inhibition,[8]; [17],96% (active)
same,growth inhibition,[8]; at 50.0 µM,93.2% (active)
same,growth inhibition,[8]; at 100.0 µM,99% (active)
same,growth inhibition,[9]; [16],2%
same,growth inhibition,[9]; [17],99% (active)
same,growth inhibition,[9]; at 50.0 µM,90.8% (active)
same,growth inhibition,[10]; at 1.2 µM,8%
same,growth inhibition,[10]; at 3.7 µM,-11%
same,growth inhibition,[10]; at 11.0 µM,29%
same,growth inhibition,[10]; at 33.0 µM,88% (active)
same,growth inhibition,[10]; at 100.0 µM,99% (active)
same,growth inhibition,[11]; [16],32%
same,growth inhibition,[11]; [17],100% (active)
same,growth inhibition,[11]; at 50.0 µM,93% (active)
same,growth inhibition,[12]; at 1.2 µM,-17%
same,growth inhibition,[12]; at 3.7 µM,-2%
same,growth inhibition,[12]; [16],27%
same,growth inhibition,[12]; at 11.0 µM,12%
same,growth inhibition,[12]; at 33.0 µM,76% (active)
same,growth inhibition,[12]; [17],100% (active)
same,growth inhibition,[12]; at 50.0 µM,93% (active)
same,growth inhibition,[12]; at 100.0 µM,100% (active)
same,growth inhibition,[13]; at 1.2 µM,-25%
same,growth inhibition,[13]; at 3.7 µM,-20%
same,growth inhibition,[13]; at 11.0 µM,14%
same,growth inhibition,[13]; at 33.0 µM,92% (active)
same,growth inhibition,[13]; at 100.0 µM,99% (active)
same,growth inhibition,[14]; at 1.2 µM,8%
same,growth inhibition,[14]; at 3.7 µM,-4%
same,growth inhibition,[14]; at 11.0 µM,29%
same,growth inhibition,[14]; at 33.0 µM,91% (active)
same,growth inhibition,[14]; at 100.0 µM,99% (active)
same,growth inhibition,[1]; at 1.2 µM,15%
same,growth inhibition,[1]; at 3.7 µM,9%
same,growth inhibition,[1]; at 11.0 µM,34%
same,growth inhibition,[1]; at 33.0 µM,95% (active)
same,growth inhibition,[1]; at 100.0 µM,99% (active)
same,growth inhibition,[2]; [16],33%
same,growth inhibition,[2]; [17],97% (active)
same,growth inhibition,[2]; at 50.0 µM,72.2% (active)
same,growth inhibition,[3]; at 1.2 µM,-26%
same,growth inhibition,[3]; at 3.7 µM,-4%
same,growth inhibition,[3]; at 11.0 µM,-25%
same,growth inhibition,[3]; at 33.0 µM,65%
same,growth inhibition,[3]; at 100.0 µM,97% (active)
O=C(Cc1ccccc1)NN1C(=O)C(Cl)C1c1cc(Br)cc(Br)c1O (centres undefined),growth inhibition,[4]; at 1.2 µM,-9%
same,growth inhibition,[4]; at 3.7 µM,-5%
same,growth inhibition,[4]; at 11.0 µM,73% (active)
same,growth inhibition,[4]; at 33.0 µM,94% (active)
same,growth inhibition,[4]; at 100.0 µM,89% (active)
same,growth inhibition,[5]; at 1.2 µM,-6%
same,growth inhibition,[5]; at 3.7 µM,1%
same,growth inhibition,[5]; at 11.0 µM,29%
same,growth inhibition,[5]; at 33.0 µM,56%
same,growth inhibition,[5]; at 100.0 µM,59%
same,growth inhibition,[6]; at 1.2 µM,-5%
same,growth inhibition,[6]; at 3.7 µM,14%
same,growth inhibition,[6]; at 11.0 µM,94% (active)
same,growth inhibition,[6]; at 33.0 µM,95% (active)
same,growth inhibition,[6]; at 100.0 µM,91% (active)
same,growth inhibition,[7]; at 1.2 µM,2%
same,growth inhibition,[7]; at 3.7 µM,20%
same,growth inhibition,[7]; [16],13%
same,growth inhibition,[7]; at 11.0 µM,81% (active)
same,growth inhibition,[7]; at 33.0 µM,91% (active)
same,growth inhibition,[7]; [17],94% (active)
same,growth inhibition,[7]; at 50.0 µM,97% (active)
same,growth inhibition,[7]; at 100.0 µM,84% (active)
same,growth inhibition,[8]; at 1.2 µM,-3%
same,growth inhibition,[8]; at 3.7 µM,19%
same,growth inhibition,[8]; [16],56%
same,growth inhibition,[8]; at 11.0 µM,95% (active)
same,growth inhibition,[8]; at 33.0 µM,95% (active)
same,growth inhibition,[8]; [17],94% (active)
same,growth inhibition,[8]; at 50.0 µM,97.3% (active)
same,growth inhibition,[8]; at 100.0 µM,92% (active)
same,growth inhibition,[15]; at 1.2 µM,-3%
same,growth inhibition,[15]; at 3.7 µM,-3%
same,growth inhibition,[15]; at 11.0 µM,85% (active)
same,growth inhibition,[15]; at 33.0 µM,93% (active)
same,growth inhibition,[15]; at 100.0 µM,92% (active)
same,growth inhibition,[9]; [16],61%
same,growth inhibition,[9]; [17],96% (active)
same,growth inhibition,[9]; at 50.0 µM,98% (active)
same,growth inhibition,[10]; at 1.2 µM,-6%
same,growth inhibition,[10]; at 3.7 µM,18%
same,growth inhibition,[10]; at 11.0 µM,95% (active)
same,growth inhibition,[10]; at 33.0 µM,94% (active)
same,growth inhibition,[10]; at 100.0 µM,86% (active)
same,growth inhibition,[11]; [16],46%
same,growth inhibition,[11]; [17],93% (active)
same,growth inhibition,[11]; at 50.0 µM,95.2% (active)
same,growth inhibition,[12]; at 1.2 µM,-8%
same,growth inhibition,[12]; at 3.7 µM,12%
same,growth inhibition,[12]; [16],98% (active)
same,growth inhibition,[12]; at 11.0 µM,94% (active)
same,growth inhibition,[12]; at 33.0 µM,96% (active)
same,growth inhibition,[12]; [17],96% (active)
same,growth inhibition,[12]; at 50.0 µM,97% (active)
same,growth inhibition,[12]; at 100.0 µM,87% (active)
same,growth inhibition,[13]; at 1.2 µM,-5%
same,growth inhibition,[13]; at 3.7 µM,10%
same,growth inhibition,[13]; at 11.0 µM,88% (active)
same,growth inhibition,[13]; at 33.0 µM,94% (active)
same,growth inhibition,[13]; at 100.0 µM,90% (active)
same,growth inhibition,[14]; at 1.2 µM,-3%
same,growth inhibition,[14]; at 3.7 µM,8%
same,growth inhibition,[14]; at 11.0 µM,90% (active)
same,growth inhibition,[14]; at 33.0 µM,95% (active)
same,growth inhibition,[14]; at 100.0 µM,92% (active)
same,growth inhibition,[1]; at 1.2 µM,4%
same,growth inhibition,[1]; at 3.7 µM,30%
same,growth inhibition,[1]; at 11.0 µM,92% (active)
same,growth inhibition,[1]; at 33.0 µM,93% (active)
same,growth inhibition,[1]; at 100.0 µM,88% (active)
same,growth inhibition,[2]; [16],47%
same,growth inhibition,[2]; [17],94% (active)
same,growth inhibition,[2]; at 50.0 µM,97.2% (active)
same,growth inhibition,[3]; at 1.2 µM,5%
same,growth inhibition,[3]; at 3.7 µM,27%
same,growth inhibition,[3]; at 11.0 µM,88% (active)
same,growth inhibition,[3]; at 33.0 µM,91% (active)
same,growth inhibition,[3]; at 100.0 µM,84% (active)
